According to the supplement of paper PMC6992640:
± gives the standard deviation of the averaged measurements.

Key:
Test in all cases: cell viability (% of vehicle); higher = less cytotoxic
[1] = test system: HCI01 (cells of a triple-negative basal-like breast cancer xenograft); details: 10 µM; 72 h
[2] = test system: HCI03 (cells of an ER-positive luminal breast cancer xenograft); details: 10 µM; 72 h
[3] = test system: HCI09 (cells of a triple-negative luminal androgen receptor type breast cancer xenograft); details: 10 µM; 72 h
[4] = test system: HCI11 (cells of an ER-positive luminal breast cancer xenograft); details: 10 µM; 72 h
[5] = test system: HCI13 (cells of an ER-positive luminal breast cancer xenograft); details: 10 µM; 72 h
[6] = test system: HCI16 (cells of a triple-negative basal-like breast cancer xenograft); details: 10 µM; 72 h
[7] = test system: UCD52 (cells of a triple-negative basal-like breast cancer xenograft); details: 10 µM; 72 h
[8] = test system: WHIM2 (cells of a triple-negative basal-like breast cancer xenograft); details: 10 µM; 72 h
[9] = test system: WHIM30 (cells of a triple-negative basal-like breast cancer xenograft); details: 10 µM; 72 h
[10] = test system: HCI01; details: 1 µM; 72 h
[11] = test system: UCD52; details: 1 µM; 72 h
[12] = test system: WHIM2; details: 1 µM; 72 h
[13] = test system: WHIM30; details: 1 µM; 72 h

Structure (SMILES)	cell viability [1]	cell viability [2]	cell viability [3]	cell viability [4]	cell viability [5]	cell viability [6]	cell viability [7]	cell viability [8]	cell viability [9]	cell viability [10]	cell viability [11]	cell viability [12]	cell viability [13]
OC(c1ccccc1)(c1ccccc1)C1CCNCC1 [Azacyclonol]	98.1 ± 19	137	84.5 ± 38	93.8	79 ± 10	110	95.8 ± 10	109 ± 34	113 ± 2.1	–	–	–	–
NCC1(CC(=O)O)CCCCC1 [Gabapentin]	96.8 ± 7.7	119	97.8 ± 9.5	104	88.1 ± 2.5	76	77.8 ± 0.82	88.1 ± 8.3	76.9 ± 11	–	–	–	–
Cc1ccc(-n2nccn2)c(C(=O)N2CCN(c3nc4cc(Cl)ccc4o3)CCC2C)c1 (centres undefined)	136 ± 9.6	88	39.5 ± 27	93.5	101 ± 34	101	91.9 ± 10	118 ± 22	136 ± 3.4	–	–	–	–
CCC1=C[C@H]2CN3CCc4c([nH]c5ccccc45)[C@@](C(=O)OC)(C2)[C@@H]13 [Catharanthine]	88.2 ± 14	122	99.5 ± 13	92.1	94 ± 2.4	124	101 ± 2.3	85.5 ± 14	97 ± 3.2	–	–	–	–
Cc1cc(C(C#N)c2ccc(Cl)cc2)c(Cl)cc1NC(=O)c1cc(I)cc(I)c1O (centres undefined) [Closantel]	29.4 ± 6.5	104	17.7 ± 1.8	85.7	37 ± 7.8	105	61.5 ± 2.6	37.6 ± 13	87.6 ± 4	88.8	91.3	105	82.7
CCCC[N+]1(C)[C@@H]2C[C@@H](OC(=O)[C@H](CO)c3ccccc3)C[C@H]1[C@@H]1O[C@@H]12 (some centres undefined) [Scopolamine butylbromide]	105 ± 5.4	116	88.8 ± 19	97.3	97.4 ± 2.5	119	100.7 ± 0.64	137 ± 14	133 ± 4.2	–	–	–	–
CN(C)C1C(=O)C(C(N)=O)=C(O)C2(O)C(=O)C3=C(O)c4c(O)cccc4C(C)(O)C3C(O)C12 (centres undefined) [Oxytetracycline (Terramycin)]	83 ± 9.9	126	108 ± 23	85.3	115 ± 6.2	122	99.8 ± 2.1	72.1 ± 17	121 ± 4.7	–	–	–	–
Cc1cc(C(C#N)c2ccc(Cl)cc2)c(Cl)cc1NC(=O)c1cc(I)cc(I)c1[O-].[Na+] (centres undefined) [Closantel Sodium]	34.4 ± 1.9	114	17.978 ± 0.0048	93.2	35.4 ± 2.9	96.3	68.1 ± 7.7	44.6 ± 10	52.7 ± 0.69	93.1	90.9	106	88.2
CCCN1CC(CSC)CC2c3cccc4[nH]cc(c34)CC21.CS(=O)(=O)O (centres undefined) [Pergolide mesylate]	107.1 ± 0.5	92.4	106 ± 8.8	87.6	98.3 ± 5.6	124	76.5 ± 1.3	101 ± 14	110 ± 12	–	–	–	–
CN1C2CCC1CC(OC(=O)C(CO)c1ccccc1)C2 (centres undefined) [Hyoscyamine]	135 ± 14	132	109 ± 16	94.3	145 ± 5.8	118	74.2 ± 7.5	93.8 ± 4	108 ± 3.8	–	–	–	–
Cc1cccc(C(C)c2cnc[nH]2)c1C (centres undefined) [Dexmedetomidine]	129 ± 5.7	106	90.4 ± 10	105	103 ± 16	148	92.7 ± 0.94	106 ± 9.5	120 ± 5.1	–	–	–	–
C[C@]12COC(=O)C[C@@H]1CC[C@@H]1[C@@H]2CC[C@@]2(C)[C@H]1CC[C@]2(C)O [Oxandrolone]	98.9 ± 17	108	107.8 ± 0.62	89.1	147 ± 18	117	95.8 ± 5.3	110 ± 23	110 ± 13	–	–	–	–
O=C1CCC2(O)C3Cc4ccc(O)c5c4C2(CCN3CC2CC2)C1O5 (centres undefined) [Naltrexone]	111 ± 8.9	121	97.4 ± 10	103	100.1 ± 0.98	93.4	94.5 ± 12	92.4 ± 14	130 ± 23	–	–	–	–
Br.COC(=O)C1=CCCN(C)C1 [Arecoline hydrobromide]	94 ± 16	135	106 ± 21	88.9	103 ± 9.4	121	121 ± 21	116 ± 1.5	114 ± 16	–	–	–	–
O=C(OC1CC2CCC(C1)[N+]21CCCC1)C(O)(c1ccccc1)c1ccccc1.[Cl-] (centres undefined) [Trospium chloride]	158 ± 1.6	119	112 ± 5.4	124	157 ± 39	165	101 ± 10	110 ± 14	121 ± 3.2	–	–	–	–
CCOC(=O)c1cncn1C(C)c1ccccc1 (centres undefined) [Etomidate]	114 ± 2.7	89.8	96.6 ± 3.1	90.1	103 ± 14	77.5	88.6 ± 2.2	81.8 ± 20	117 ± 6.2	–	–	–	–
Cc1cccc(C(C)c2cnc[nH]2)c1C.Cl (centres undefined) [Dexmedetomidine HCl]	110 ± 1.2	103	91.2 ± 26	103	82.7 ± 11	89.9	86.7 ± 1.2	72.3 ± 17	112.3 ± 0.75	–	–	–	–
CCCCCCCCCCCCCCCC[n+]1ccccc1.[Cl-] [Cetylpyridinium Chloride]	32.9 ± 12	44.4	16.9 ± 3.2	53.1	25 ± 4.5	42.1	24.2 ± 1.9	36.7 ± 13	28.1 ± 0.9	92.7	67.6	63.4	52.8

Structure (SMILES)	cell viability [1]	cell viability [2]	cell viability [3]	cell viability [4]	cell viability [5]	cell viability [6]	cell viability [7]	cell viability [8]	cell viability [9]	cell viability [10]	cell viability [11]	cell viability [12]	cell viability [13]
C[C@]12CC[C@H]3[C@@H](CC[C@@]45O[C@@H]4C(O)=C(C#N)C[C@]35C)[C@@H]1CC[C@@H]2O [Trilostane]	131 ± 24	119	90.1 ± 5.6	114	73.7 ± 19	103	115 ± 8.4	115 ± 15	100 ± 15	–	–	–	–
CCCCCCCCCCCCCCCC[N+](C)(C)C.[Br-] [Cetrimonium Bromide (CTAB)]	44.3 ± 15	56.5	21.7 ± 7.3	72	26.9 ± 2	69.1	37.5 ± 1.9	42.4 ± 8.1	35.6 ± 1.7	87.8	75.6	74.2	49.2
CCCCCCCCCCCC[N+](C)(C)CCOc1ccccc1.[Br-] [Domiphen Bromide]	34.9 ± 13	48.7	24.1 ± 1.5	50.1	41.3 ± 10	46.4	27.6 ± 1.8	44 ± 14	28.4 ± 4.7	88.5	80.4	81.7	57.1
CN1c2ccccc2C(NCCCCCCC(=O)[O-])c2ccc(Cl)cc2S1(=O)=O.[Na+] (centres undefined) [Tianeptine sodium]	132 ± 22	134	95.1 ± 10	122	95.95 ± 0.8	120	122 ± 4.6	85.3 ± 8	142.2 ± 0.38	–	–	–	–
COc1ccc(C(=O)N2CCCC2=O)cc1 [Aniracetam]	102 ± 2	107	147 ± 79	104	139 ± 1.5	95.4	96 ± 7.3	94.8 ± 14	86.1 ± 6.5	–	–	–	–
CCC1(C)CC(=O)NC(=O)C1 [Bemegride]	112 ± 13	96.5	91.7 ± 10	109	162 ± 13	108	85.8 ± 8.3	97.9 ± 6	97.2 ± 8.1	–	–	–	–
O=C(O)c1nn(Cc2ccc(Cl)cc2Cl)c2ccccc12 [Lonidamine]	88.9 ± 18	112	92.9 ± 6.3	82.9	85.1 ± 8.5	124	82.6 ± 1.7	80.2 ± 32	138.9 ± 1.1	–	–	–	–
CNCC(=O)c1ccc(O)c(O)c1.Cl [Adrenalone HCl]	111 ± 21	116	104 ± 15	107	88.5 ± 7.3	152	99.9 ± 5.5	87.8 ± 1.7	106 ± 7.2	–	–	–	–
CC1CNCCc2ccc(Cl)cc21.Cl (centres undefined) [Lorcaserin HCl]	96.6 ± 5.8	110	100 ± 5.7	81.3	94.9 ± 12	106	90.3 ± 3.9	82.89 ± 0.73	111.3 ± 0.19	–	–	–	–
CC(C)N(CCNC(=O)CN1CCCC1=O)C(C)C [Pramiracetam]	85.1 ± 58	155	101 ± 9.4	110	120 ± 2.3	129	108 ± 2.9	119 ± 11	–	–	–	–	–
CC(=O)Nc1cc([As](=O)(O)O)ccc1O [Arsonic acid]	105 ± 4.4	144	102 ± 22	112	73.2 ± 4.5	105	112 ± 25	101 ± 23	132 ± 15	–	–	–	–
CN1C(=O)CCS(=O)(=O)C1c1ccc(Cl)cc1 (centres undefined) [Chlormezanone]	90 ± 11	118	92.3 ± 7.5	105	71.1 ± 7.2	122	104 ± 10	113 ± 12	172.2 ± 0.74	–	–	–	–
CN1[C@@H]2C[C@@H](O)C[C@H]1[C@@H]1O[C@@H]12 [Scopine]	134 ± 21	138	110 ± 8.5	110	129 ± 14	99	103 ± 18	112 ± 21	144 ± 4	–	–	–	–
N#Cc1ccccc1-c1cc(-c2ccccn2)cn(-c2ccccc2)c1=O [Perampanel]	102 ± 10	89.9	85.1 ± 33	94	83.3 ± 4.5	70.4	79.2 ± 12	89.14 ± 0.86	97 ± 4.1	–	–	–	–
CC(C)NCC(O)c1ccccc1Cl.Cl (centres undefined) [Clorprenaline HCL]	104 ± 18	121	73.1 ± 30	93.9	83.1 ± 11	104	90.6 ± 16	88.3 ± 13	103 ± 2.4	–	–	–	–
Cc1cccc(Cc2cnc[nH]2)c1C.Cl [Detomidine HCl]	118 ± 4	114	96.9 ± 30	97.2	79.4 ± 6.8	92	84.9 ± 4.3	85.5 ± 32	135 ± 3	–	–	–	–
O=C(O)CCCc1ccc(N(CCCl)CCCl)cc1 [Chlorambucil]	109 ± 15	179	99.8 ± 1.1	92	113.2 ± 0.69	131	108 ± 4.7	96.7 ± 9.3	126 ± 8.3	–	–	–	–
